Test results: PubChem BioAssay AID1903 (Southern Research Specialized Biocontainment Screening …, 2009)
“And” between values parts separate entries of the source, which are not always exact repeats. Identical values can stand only once. In all, about 310,000 compounds went through this assay and about 1,200 (0.39%) were called active. How the calls were made is not given here. A selection follows. Entries with a potency or affinity are not part of this list.

These molecules were tested against Large T antigen (Simian virus 40) (UniProt P03070) (assay: SV40 large T antigen inhibitors, biochemical (AID 1903)). Settings: SV40 large T antigen ATPase/helicase inhibition assay; at 20 µM; stronger effect = higher value.
Chain of Large T antigen (Simian virus 40) (P03070 whole entry, looked up): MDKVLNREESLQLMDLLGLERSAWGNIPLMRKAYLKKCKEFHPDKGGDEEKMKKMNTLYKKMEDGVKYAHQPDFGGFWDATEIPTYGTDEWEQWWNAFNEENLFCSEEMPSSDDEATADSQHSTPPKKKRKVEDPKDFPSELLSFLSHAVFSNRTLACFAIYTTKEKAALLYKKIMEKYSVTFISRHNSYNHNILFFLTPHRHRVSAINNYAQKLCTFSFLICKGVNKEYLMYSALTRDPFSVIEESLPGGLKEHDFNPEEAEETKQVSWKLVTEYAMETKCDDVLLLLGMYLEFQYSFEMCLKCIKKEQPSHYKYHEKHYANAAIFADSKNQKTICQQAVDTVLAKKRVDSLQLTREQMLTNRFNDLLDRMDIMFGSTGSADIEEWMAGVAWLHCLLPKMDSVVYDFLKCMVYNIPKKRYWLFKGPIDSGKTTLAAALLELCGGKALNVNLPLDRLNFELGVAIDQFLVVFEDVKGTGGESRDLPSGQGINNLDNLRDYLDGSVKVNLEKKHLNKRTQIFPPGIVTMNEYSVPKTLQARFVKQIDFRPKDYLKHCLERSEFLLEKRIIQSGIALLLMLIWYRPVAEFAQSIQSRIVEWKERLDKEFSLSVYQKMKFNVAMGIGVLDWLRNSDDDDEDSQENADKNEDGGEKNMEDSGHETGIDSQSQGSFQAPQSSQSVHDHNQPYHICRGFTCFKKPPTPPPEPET

inhibition, inactive:
COC(=O)c1cc(NC(=O)Cn2c(=O)cnc3ccccc32)cc(C(=O)OC)c1 24%, CCCCc1c(O)nc(SCC(=O)NC(C)(C)C)n(-c2ccccc2C)c1=O 0.223%, Cc1ccc(NC(=O)c2oc3ccccc3c2NC(=O)C2CC2)cc1 12.7%, Cc1cc(NC(=O)/C=C\C(=O)O)c([N+](=O)[O-])cc1C 9.88%, CCCn1c(N)c(C(=O)CSc2n[nH]c(-c3ccc(C)cc3)n2)c(=O)[nH]c1=O 8.37%, CC(C)C[C@H]1CN=C(Nc2ccccc2)N1CCCC1CCCC1 16.4%, Oc1ccc(/C=N\Nc2nncc(-c3ccccc3)n2)cc1 28.1%, O=c1[nH]c(=O)c2nnc(N/N=C/c3ccccc3F)nc2[nH]1 11.5%, CC(C)C(NS(=O)(=O)c1cccc2nsnc12)C(=O)Nc1nc2ccc(Cl)cc2s1 (stereo not given) 1.74%, COc1ccc(S(=O)(=O)Nc2c(C(=O)O)[nH]c3ccccc23)cc1 11.7%, COc1ccc(N2C(=O)NC(=O)C2=O)cc1 1.84%, Nc1nc(Nc2ccccc2Cl)cc(=O)[nH]1 10.8%, COCn1c(-c2ccc(OC)c(OC)c2)nc2ccccc21 3.62%, O=C1CS/C(=N\N=C\c2ccco2)N1c1ccccc1 31.1%, COc1ccc2cc(S(=O)(=O)n3cnc(C)c3)ccc2c1 3.48%, CCN(CC)c1ccc(/C=N/NC(=O)CN2CCCc3ccccc32)cc1 13.9%, COc1ccc(N2CCN(C(=S)Nc3ccccc3)CC2)cc1 17.3%, CCN1CCN(C(=O)NC2CC(=O)N(c3ccc(OC)cc3)C2)CC1 (stereo not given) 24.6%, CNC(=S)N1CCN(c2cccc(OC)c2)CC1 -1.1%, COc1ccc(N2CC(NC(=O)N3CCN(c4ccccc4)CC3)CC2=O)cc1 (stereo not given) 21.7%, CCC(Sc1nc(N)c(NC(=O)c2ccc(OC)cc2)c(=O)[nH]1)C(=O)O (stereo not given) 7.11%, Cc1cc(NC(=O)CSc2nc(N)c(NC(=O)c3ccc(F)c(F)c3)c(=O)[nH]2)no1 5.69%, N#CC(C#N)=C1c2cc(S(N)(=O)=O)ccc2-c2ccc(S(N)(=O)=O)cc21 3.73%, N=C1/C(=C\c2ccc(OCc3ccccc3)cc2)C(=O)N=C2SC(N3CCCC3)=NN12 10.7%, O=c1[nH]c(CSc2nnc(-c3ccccc3)n2-c2ccccc2)nc2ccccc12 3.3%, COc1cccc(C(=O)NCC(=O)N2CCC3(CC2)NCCc2[nH]cnc23)c1OC 28.6%, O=C(CSc1nc(-c2ccco2)cc(C(F)(F)F)n1)Nc1ccccc1C(F)(F)F 13.3%, O=C(O)C1CC(=O)N(c2ccc(OCc3c(F)cccc3Cl)cc2)C1 (stereo not given) 1.79%, COc1ccc(-c2oc3ncnc(N)c3c2-c2ccccc2)cc1 5.94%, Cc1ccc(-c2oc3ncnc(N)c3c2-c2ccc(C)cc2)cc1 5.86%, Cc1cc(NC(=O)CSc2nc3ccccc3n2CC(=O)N2CCC(C)CC2)no1 -5.11%, NC1=NC(=O)C2(COC(c3ccncc3)OC2)S1 (stereo not given) 3.62%, CC(C)CSc1nc2ccccc2n1CC(=O)O 9.25%, CC(=O)N1C(=O)N(C(C)=O)C2C1N(C(C)=O)C(=O)N2C(C)=O (stereo not given) 5.35%, O=C1CCCN=C(Nc2ccc(F)c(Cl)c2)S1 9.56%, CN1C(=O)/C(=C\C=C2/CCCN2C)N(C)C1=S 17.1%, CN1CCN(/C=C2\SC(=S)NC2=O)CC1 5.4%, COc1ccc(-c2cc(C(=O)Nc3cccc(Cl)c3)no2)cc1 7.5%, O=C(COc1ccc(F)cc1)Nc1cc(S(=O)(=O)N2CCCCC2)ccc1N1CCCCC1 16%, N#CC1=C2SCN(c3ccccc3)CN2C(=O)CC1c1c(Cl)cccc1Cl (stereo not given) 33.9%, N#CC1=C2SCN(c3ccc(F)cc3)CN2C(=O)CC1c1cccc(F)c1 (stereo not given) 35.6%, N#CC1=C2SCN(Cc3ccccc3)CN2C(=O)CC1c1ccccc1F (stereo not given) 35.3%, CCc1ccccc1N1CSC2=C(C#N)C(c3ccccc3F)CC(=O)N2C1 (stereo not given) 54.3% and 27%, N#CC1=C2SCN(Cc3ccco3)CN2C(=O)CC1c1ccccc1F (stereo not given) 21.6%, N#CC1=C2SCN(Cc3ccco3)CN2C(=O)CC1c1cccc2ccccc12 (stereo not given) 24.4%, COc1ccccc1Nc1nc(NCCO)nc(N)c1[N+](=O)[O-] 7.82%, COc1ccc(-c2cc(-c3n[nH]c(=S)n3-c3ccccc3OC)[nH]n2)cc1 32.3%, O=c1cc(-c2ccccc2)nc(N2CCN(Cc3ccc4c(c3)OCO4)CC2)[nH]1 9.11%, O=C(N/N=C/c1cccnc1)c1cccc(N2CCCC2=O)c1 0.45%, Cn1cccc1Cc1nnc(SCC(=O)NCCc2ccccc2)n1C -0.6%, Cc1noc(C)c1C(=O)N1CCCC(Nc2ccc(C(C)C)cc2)C1 (stereo not given) -5.88%, COC(=O)c1cccc(C(=O)N2CCCC(Nc3ccc4c(c3)OCCO4)C2)c1 (stereo not given) 29.8%, CC(C)c1ccc(NC2CCCN(C(=O)c3ccco3)C2)cc1 (stereo not given) 19.6%, Cc1ccc(NC2CCCN(C(=O)c3c(C)noc3C)C2)cc1C (stereo not given) 21.2%, COc1ccc(C(=O)N2CCCC(Nc3ccc(F)cc3)C2)c(OC)c1 (stereo not given) 12%, COc1ccc(OC)c(C(=O)N2CCCC(Nc3ccc(F)cc3)C2)c1 (stereo not given) 23%, COc1ccc(NC2CCCN(C(=O)c3ccc4nccnc4c3)C2)cc1OC (stereo not given) 32.5%, COc1ccc(NC2CCCN(C(=O)c3ccc4nc(C)c(C)nc4c3)C2)cc1OC (stereo not given) 26.4%, COc1ccc(-n2cnc3cc(C(=O)NCC4CCCO4)ccc32)cc1 (stereo not given) 3.91%, CN(C)CCCN(C(=O)c1ccco1)c1nc2ccc(F)cc2s1 7.29%, C(=N\N1CCN(c2ccccc2)CC1)/c1ccccc1 8.2%, COC(=O)[C@@H]1C[C@H]2CC[C@H](O)C[C@H]2N1Cc1ccc(Cl)cc1 8.58%, N#Cc1c(/N=C/c2ccc(-c3ccccc3C(=O)O)o2)sc2c1CCCC2 13.3%, CCOC(=O)C1CCN(C(=O)CCNC(=O)c2cc(OC)c(OC)c(OC)c2)CC1 4.64%, CCOC(=O)CSc1nnc(NC(=O)c2ccco2)s1 -8%, Cc1ccc(N(CC(=O)NCC2CCCO2)C(=O)Cn2nnc(-c3cccs3)n2)cc1 (stereo not given) 24.6%, Cc1ncc(CN2CCC(CO)(Cc3ccccc3)CC2)s1 2.75%, COc1ccc(NC2CCCN(C(=O)c3ccncc3)C2)cc1 (stereo not given) 51.8%, COc1ccc(NC2CCCN(C(=O)c3ccc(C(C)=O)cc3)C2)cc1 (stereo not given) 46.3%, O=C(Nc1cccnc1)/C(N=Nc1c(Cl)cccc1Cl)=C(\O)c1ccccc1 0.28%, C/C(=N\NC(=O)CC#N)c1cc2ccc(O)cc2oc1=O 21.8%, C/C(=N/NC(=O)c1ccncc1)c1cc2ccc(O)cc2oc1=O 12.9%, CCc1noc(C)c1C(=O)N1CCN(S(=O)(=O)c2c(C)c(C)cc(C)c2C)CC1 5.1%, O=C(O)c1ccccc1C(=O)c1cccc2ccccc12 8.24%, O=C(O)CCC(=O)c1cccc2ccccc12 6.26%, CS(=O)(=O)N1CCCC(C(=O)N2CCN(c3cccc(Cl)c3)CC2)C1 (stereo not given) 9.69%, COc1ccccc1NC(=S)N(CCCN1CCOCC1)Cc1ccccn1 12.9%, Cc1nc2ccc(S(=O)(=O)N3CCCCC3)cc2s1 2.61%, CSc1nc2ccc(S(=O)(=O)N3CCCCC3)cc2s1 4.61%, COc1ccc(NC(=O)CC2C(=O)N(c3ccc(F)cc3)C(=S)N2NC(=O)c2ccc(Cl)cc2)cc1 (stereo not given) 8.76%, O=C(Nc1ccc(Br)cc1)c1cccc(N2C(=O)CCC2=O)c1 7.57%, CCCOc1ccc(C(=O)Nc2ccc(N(C)C)cc2)cc1 32%, COc1cc(C(=O)Nc2ccc(Nc3ccccc3)cc2)cc(OC)c1OC 12.4%, CN(C)c1ccc(NC(=O)c2ccc3nsnc3c2)cc1 18.4%, O=C(Nc1ccccc1)c1cccc(N2C(=O)CCC2=O)c1 5.21%, O=C(Nc1ccc(F)cc1)c1ccc2nc[nH]c2c1 7.49%, COc1cc(C(=O)Nc2ccncc2)cc(OC)c1OC 5.76%, CC(C)Oc1ccc(NC(=O)c2ccncc2)cc1 3.7%, COc1ccc(-c2cc(=O)c3cc(OC)c(OC)cc3[nH]2)cc1 3.81%, Cc1ccc(/C=C(\NC(=O)c2ccccc2)C(=O)NCC2CCCO2)o1 (stereo not given) 6.08%, O=C(COc1ccc(C(=O)c2ccccc2)cc1)NC1CCCCCC1 -8.94%, NC(N)=Nc1nc2ccc(Cl)cc2c(=O)[nH]1 11.5%, COc1ccc(NC(=O)/C=C/c2ccc(OC(F)F)cc2)cn1 9.9%, COc1ccc(N2CCN(C(=O)CN3C(=O)NC(c4ccc(OC)cc4)(c4ccc(OC)cc4)C3=O)CC2)cc1 6.64%, Cc1cc(=O)n(CC=C(Cl)Cl)c2ccccc12 -7.91%
